# Test results reported in the supplement of paper PMC11417369.
# Over roughly 25,000 sequences, “ln(normalized median fluorescence intensity)” has its median near 7.1; the highest 2% begin near 10. For the sample, the highest values were picked, then their nearest neighbours and some sequences at random.
# Tested on: PfSIP2 AP2 domain 1 (GST-tagged)
# Assay: gcPBM binding intensity (ln(normalized median fluorescence intensity)); higher = stronger DNA binding
# Procedure, shortened: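 Each value is the highest Masliner-normalised natural-log median intensity across replicate spots of either orientation of a probe. The probes were primer-extended double-stranded 36-bp intergenic genomic sequences on an Agilent 4 × 180k array, alongside negative controls, exposed for 1 h to GST-tagged P. falciparum DNA-binding domains expressed in E. coli. Bound protein was picked up with Alexa488 anti-GST antibody and scanned at 488 nm.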
row,Sequence,gcPBM binding intensity (ln)
1,GAATAAAGGAGAGGCACACATATATATATATATATA [CACACA_site2452],9.61
2,CATTTTTTGCTTTCAACACACATACAATATATATAA [CACACA_site6127],7.26
3,ATCGGTAATATTAACACACACATTTATTTATATTTA [CACACA_site6638],7.01
4,ATAAATGAACAAGTGGCACACACACCGTATAACTAA [CACACA_site9047],6.91
5,GTTATAAATAAATACACACATACAAAAATATGACGT [CACACA_site1154],6.94
6,TAAAGAAATAAATACATACACACATATATATATATA [CACACA_site3363],9.69
7,ATTCCACCTTAAAACTGTACTTTCTCAATCTTTTAT [XGTACX_site796],7.22
8,AAGGATTACAAAAAAAGTACAAATGGATTTTTTCCC [XGTACX_site8905],6.84
9,TCCTTTTGAACCCTTTTTCTCACAAGACCTTTATAT [TGCATGCA_negctrl_site413],7.05
10,GTATTCATGCTAAAGGTGCAATAATTTTTATAATAA [GTGCAC_site9603],10.9
11,AAATACTGATTTGGTTGTACATGTGCACTATATAAC [XGTACX_site3795],11.4
12,CATATTTACATTAAGTGTACTTATGAATATATATAC [XGTACX_site7962],7.03
13,TAATAAAAAAAGTGCACACACATAATATTTATATAT [CACACA_site7548],10.7
14,TTATATTATTCGTGTGTGCACGATATTTCATAATTG [GTGCAC_site9767],8.96
15,AATAAGTAACAAAATACACACATATAGGTAATTATA [CACACA_site6949],6.83
16,AATAATAAAATAAAGGCATGCACAATATGCTATAAA [TGCATGCA_site645],7.49
17,AAGATAAATTATTATAAATCAATTGTGCCAACAATA [CACACA_negctrl_site144],6.69
18,AGATCATAATATTATACACACATTATGTATATGTAA [CACACA_site1490],6.84
19,AAACTCAACTTATATACACACAATCTTTTTTTTTTA [CACACA_site29],6.8
20,GTATTATATATATAGGTGCATATATATATATAAATA [GTGCAC_site9787],10.8
21,TCAGGAATATAAAGTGCACACATAATTTGGGGGCAA [CACACA_site7974],11.2
22,AATATAATATAATGCACACATAAAAAAAAAAAAAAA [CACACA_site304],7.47
23,TTCCTGTTAATTACAACACACAATTTTTATTTTATG [CACACA_site779],7.16
24,ATATATTTTTTTTAGCGTACATGCAAAAAAAAAAAA [XGTACX_site4590],7.26
25,TTACGAATTACATATTGTACATATGCACAATTTTAA [XGTACX_site6802],7.4
26,TTATAAAGAATTAGGAGTACAAATGCATATATAATA [XGTACX_site6580],7.3
